Reference: PubChem BioAssay
The source made the active and inactive calls.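 The calls were made as follows, unless noted: active = compound raises insulin release from rat beta cells at 5 mM glucose, no numeric limit stated; inactive = the rest.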

Experiments:
[1] = Wnt pathway potentiators raising nuclear beta-catenin – imaging, WNT3A-conditioned medium, mouse C2C12, NPC library, primary screen (AID 1117326; in the data active = nuclear beta-catenin stimulation mostly above about 4.2%, no sharp cut-off; inactive = mostly below about 10%; also: reference of the scale not given here); details: stronger effect = higher value
[2] = stimulators of insulin release from INS-1E, primary screen, cell-based, 5 mM glucose, NPC library (AID 1117329); details: rat INS-1E insulin secretion, at 10 µM, stronger effect = higher value; also: reference of the scale not given here
[3] = growth inhibition of GSK3B-pretreated HCT116 cells – cell-based, CellTiter-Glo, 0.2 to 20 µM (AID 1117336;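 active = compounds lowering colon cancer cell viability after pretreatment blocking the GSK3B kinase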); details: HCT116 viability after GSK3B inhibitor, at 20 µM, stronger effect = higher value
[4] = inhibition of endothelial tube formation, primary screen, imaging, VEGF stimulated, CD31 staining, tube area, NPC library (AID 1117340;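 active = compound that reduces growth-factor-driven endothelial tube area in a mixed cell culture, no cutoff stated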); details: VEGF-stimulated ADSC/ECFC co-culture, at 10 µM, stronger effect = higher value
[5] = GLP1 release stimulators, primary, NCI-H716, NPC library (AID 1117341;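 active = compound raises GLP1 secretion from the human gut endocrine cells, with no numeric limit stated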; also: reference of the scale not given here); details: NCI-H716 cells, at 10 µM, stronger effect = higher value
[6] = HCT116 colon cancer cell growth inhibition, primary screen, CellTiter-Glo luminescence, NPC library (AID 1117342;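 active = compounds that lower survival of HCT116 colon cancer cells in the luminescence readout, no numeric limit stated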); details: at 20 µM (top of the series)
[7] = reduced SW480 viability measured with CellTiter-Glo, NPC library, primary (AID 1117343;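 active = compounds that lower viability of the colon cancer cells in the luminescence readout, with no numeric limit stated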); details: CellTiter-Glo luminescence; at 20 µM (top of the series)
[8] = NPC library primary testing for decreased DLD-1 cell viability via CellTiter-Glo (AID 1117346;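 active = compounds that lower survival of DLD-1 colon cancer cells in the luminescence readout, no cutoff given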); details: DLD-1 viability, CellTiter-Glo luminescence; at 20 µM (top of the series)

Row | Compound | nuclear beta-catenin stimulation ([1]; at 10 µM) | nuclear beta-catenin stimulation ([1]; stimulation, at 2 µM) | insulin secretion stimulation [2] | viability decrease [3] | tube area decrease [4] | GLP1 secretion stimulation [5] | inhibition of viability [6] | viability decrease (inhibition) [7] | viability decrease (inhibition) [8]
1 | Clc1ccc2c(c1)Nc1ccccc1S2 | 0.9% (inactive) | -2.3% | 4.2% (inactive) | 55.6% (active) | 26.5% (inactive) | -3.1% (inactive) | 32.4% (inactive) | 31.8% (inactive) | 17.5% (inactive)
2 | NC(=S)N/N=C/c1cccnc1 | 0.4% (inactive) | 0.5% | -0.8% (inactive) | 0.7% (inactive) | -13.5% (inactive) | 1.9% (inactive) | -8.9% (inactive) | 38.7% (inactive) | 1.65% (inactive)
3 | CCN(CC)C(=O)[C@]1(c2ccccc2)C[C@H]1CN | -2.4% (inactive) | -0.9% | 10.5% (inactive) | -13.1% (inactive) | -15.6% (inactive) | 3.7% (inactive) | -3.6% (inactive) | 7% (inactive) | 3.4% (inactive)
4 | C=Cc1c(C)c2cc3nc(cc4[nH]c(cc5nc(cc1[nH]2)C(C)=C5CCC(=O)O)c(CCC(=O)OC)c4C)[C@@]1(C)C3=CC=C(C(=O)OC)[C@@H]1C(=O)OC | 16.7% (inactive) | 0.4% | 1.5% (inactive) | 97.7% (active) | -206% (inactive) | -1.9% (inactive) | 92.4% (active) | 98.2% (active) | 99.9% (active)
5 | COc1cc(C(=O)OC(COCCC(C)C)CN2CCOCC2)cc(OC)c1OC (centres undefined) | 0.4% (inactive) | 2.6% | 1.9% (inactive) | -9.2% (inactive) | 0.7% (inactive) | 13.1% (inactive) | 18.4% (inactive) | 39.2% (inactive) | 2.2% (inactive)
6 | COC(=O)C1=C(C)NC(COC(N)=O)=C(C(=O)OC(C)C)C1c1cccc(Cl)c1Cl (centres undefined) | 35.5% (inactive) | 0.7% | 8.1% (inactive) | 94.6% (active) | 23.2% (inactive) | 0.3% (inactive) | 99.8% (active) | 123% (active) | 68.5% (active)
7 | O=C(O)CCC(=O)O | 0% (inactive) | 0.2% | -1% (inactive) | -5.25% (inactive) | -24.1% (inactive) | 1.6% (inactive) | -15.8% (inactive) | 10% (inactive) | -6.5% (inactive)
8 | Cc1ccc(O)c2ncccc12 | 30.3% (inactive) | 2.4% | -2% (inactive) | 16.6% (inactive) | 5.7% (inactive) | 2.8% (inactive) | 33% (inactive) | 27% (inactive) | 4.9% (inactive)
9 | OCC(O)CS (centres undefined) | -0.5% (inactive) | 0.8% | 0.7% (inactive) | -84.2% (inactive) | 27.8% (inactive) | 0.4% (inactive) | 6.77% (inactive) | -24% (inactive) | -8.2% (inactive)
10 | CCCC(=O)OC[C@@H](OC(=O)CCC)[C@@H](OC(=O)CCC)[C@H](Cn1c2nc(=O)[nH]c(=O)c-2nc2cc(C)c(C)cc21)OC(=O)CCC | -0.4% (inactive) | 2.2% | 1.9% (inactive) | 39.1% (inactive) | 14.1% (inactive) | 2.6% (inactive) | 11.7% (inactive) | 25.5% (inactive) | 24.5% (inactive)
11 | Cc1cc(NS(=O)(=O)c2ccc(N)cc2)nc(C)n1 | 0.1% (inactive) | 0.7% | -1.1% (inactive) | 0.6% (inactive) | -1.9% (inactive) | -0.1% (inactive) | -10.6% (inactive) | 55% (active) | 29.8% (inactive)
12 | Cc1cc(C)c(NC(=O)CN(CC(=O)O)CC(=O)O)c(C)c1Br | 1.9% (inactive) | 0.6% | 0.25% (inactive) | 29.2% (inactive) | -4.1% (inactive) | -3.7% (inactive) | 13.3% (inactive) | 4.7% (inactive) | -14.9% (inactive)
13 | c1ccc(CCNc2nc(-c3ccccc3)cs2)cc1 | 1.5% (inactive) | 0.6% | -1.4% (inactive) | 38.9% (inactive) | 34.9% (inactive) | -1.7% (inactive) | 57.7% (active) | 35.5% (inactive) | 31.5% (inactive)
14 | COc1cc(OC)nc(O[C@H](C(=O)O)C(OC)(c2ccccc2)c2ccccc2)n1 | 2.7% (inactive) | -0.4% | 1% (inactive) | 1.1% (inactive) | -16.9% (inactive) | 3.3% (inactive) | 1.2% (inactive) | 6.1% (inactive) | 2.4% (inactive)
15 | CCOC(=O)C(=O)CCc1ccccc1 | 0.7% (inactive) | 2% | 2.2% (inactive) | -4.7% (inactive) | -7.2% (inactive) | 5% (inactive) | 10.3% (inactive) | -2.4% (inactive) | 1% (inactive)
16 | N[C@@H](Cc1cc(I)c(O)c(I)c1)C(=O)O | 15% (inactive) | 3.2% | -1% (inactive) | -3.6% (inactive) | 26.5% (inactive) | -3.4% (inactive) | 3.4% (inactive) | 24.1% (inactive) | -15.2% (inactive)
